Records with an inconclusive call do not appear. A call without a number means that no potency is given here. Activity calls are given as the source filed them. Calls follow the shape of the dose curve; as a rule, active = well fitted cell-killing curve with a large enough effect; inconclusive = small, poorly fitted or top-dose-only effect; inactive = flat fitted curve, though single readings scatter.

A short description of this experiment: Cell Viability - LYMP2-026 (AID 989).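 Also: cells exposed to compound for 24 h at 37 °C; nearly all actives have a fitted effect of over 50% in size.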 The following applies: LYMP2-026 lymphoblastoid cell viability, qHTS; series mostly up to 92.2 µM. The text has this: NIH Chemical Genomics Center [NCGC]
NIH Molecular Libraries Screening Centers Network [MLSCN]
National Institutes of Environmental Health Sciences [NIEHS]
National Toxicology Program [NTP]
We have developed a 1536-well cell-based assay for quantitative high throughput screening (qHTS) against a number of cell lines to determine in vitro cytotoxicity of small molecules. This particular assay uses a human lymphoblastoid cell line (LYMP2-026) purchased from Coriell Institute for Medical Research.
NCGC Assay Protocol Summary:
The CellTiter-Glo luminescent cell viability assay (Promega) is a homogeneous method to measure the number of viable cells in culture. The end point readout of this assay is based on quantitation of intracellular ATP, an indicator of metabolic activity, using the luciferase reaction. Luciferase catalyzes the oxidation of beetle Luciferin to oxyluciferin and light in the presence of ATP. The luminescent signal is proportional to amount of ATP present.
Using the CellTiter-Glo luminescent cell viability assay, the amount of cellular ATP was measured in the lymphoblastoid cell line with complete culture medium following compound treatment for 24 hours. The assay was performed in opaque white Kalypsys 1536-well plates. In the screen, tetraoctylammonium bromide was used as positive control. Library compounds were measured for their ability to cause acute toxicity in the cell line, as reflected by a decrease in intracellular ATP levels, in a concentration-dependent manner. […] AC50 values were determined from concentration-response data modeled with the standard Hill equation.
qHTS protocol for CellTiter Glo lymphoblastoid cellular assay
[Step] [Parameter] [Value] [Description]
1. Reagent; 5 uL; 2500 lymphoblastoid cells/well
2. Time; 5 hr; 37 C incubation
4. Controls; 23 nL; Tetraoctylammonium bromide 6.4pM to 92 uM
5. Time; 24 hr; 37 C incubation
6. Reagent; 5 uL; CellTiter Glo reagent
7. Time; 30 min; Room Temperature
8. Detection; Luminescence; Viewlux plate reader
Keywords: cell viability, cytotoxicity, lymphoblastoid cell line, luminescence, NTPHTS, NTPHTS_NCGC, NIEHS, DSSTox, MLSMR, MLSCN, NIH Roadmap, qHTS, NCGC
Background: qHTS replaces the single test concentration by a dilution series.
On to `Cc1cccc(N)c1C`, for which the Potency entry is “inactive”. Next, `CN(C)c1ccc(N=Nc2ccccc2)cc1`: “inactive”; `Nc1ccc(-c2ccc(N)cc2)cc1`: “inactive”; `O=[N+]([O-])c1ccccc1CCl`: “inactive”. For `Oc1ccc(Cl)c(Cl)c1`, the Potency result is “inactive”.

Consider `c1ccoc1`, for which the Potency entry is “inactive”.

In the case of `Cc1coc2c1CCC(C)C2` (stereo not given), the Potency entry was “inactive”. Next, `CN(C)C(=O)Nc1cccc(C(F)(F)F)c1`: “inactive”; `CC(=O)NNc1ccccc1`: “inactive”. Next, `COC(=O)Nc1nc2ccccc2[nH]1`: “inactive”. For the molecule `ClCC(Cl)Cl`, the Potency result was “inactive”. Next, `CC(=O)CCC(C)=O`: “inactive”. In the case of `OCCCCO`, the Potency result is “inactive”. Next, `C=CCOCC1CO1` (stereo not given): “inactive”. Next, `CCCN(CCC)c1c([N+](=O)[O-])cc(C(F)(F)F)cc1[N+](=O)[O-]`: “inactive”. For the molecule `O=[N+]([O-])c1ccc2c3c(cccc13)CC2`, the Potency result was “inactive”. Next, `N#CC(O)c1ccccc1` (stereo not given): “inactive”; `CCNCC`: “inactive”; `CC(Cl)CCl` (stereo not given): “inactive”. Take `O=C(O)C(Cl)(Cl)Br`: the Potency result was “inactive”.

As to `Cc1ccc(OP(=O)(Oc2ccc(C)cc2)Oc2ccc(C)cc2)cc1`, the Potency entry was “inactive”. Next, `Nc1cc(Cl)cc(Cl)c1`: “inactive”; `CCN(N=O)C(N)=O`: “inactive”. As for `CN(C)c1ccc(N(C)C)cc1`, the Potency entry was “inactive”. Next, `Nc1ccc(-c2ccccc2)cc1`: “inactive”; `Cc1ccc2c(C)cccc2c1`: “inactive”; `Nc1cc(Cl)cc(C(=O)O)c1Cl`: “inactive”. Next, `Cc1ccc2c(c1N)C(=O)c1ccccc1C2=O`: “inactive”; `COC(C)(C)C`: “inactive”; `FC(Cl)(Cl)Cl`: “inactive”. Next, `O=[N+]([O-])c1ccc(Cl)cc1`: “inactive”. As to `COP(=S)(OC)SCn1nnc2ccccc2c1=O`, the Potency result was “inactive”. For `Nc1ccccc1-c1ccccc1`, the Potency entry is “inactive”. Next, `Cc1ccc(N=C=O)cc1N=C=O`: “inactive”; `NNC(N)=S`: “inactive”; `CN(C)C(=O)Nc1ccc(Cl)cc1`: “inactive”. Take `O=[N+]([O-])c1cc(Cl)c(Cl)cc1Cl`: the Potency entry is “inactive”. `Oc1cc(Cl)c(Cl)c(Cl)c1Cl`: the Potency result is “inactive”. Turning to `ClP(Cl)(Cl)(Cl)Cl`, the Potency entry was “inactive”. In the case of `Clc1ccc(C(c2ccccc2Cl)C(Cl)(Cl)Cl)cc1` (stereo not given), the Potency entry was “inactive”.

For the origin of these results see PubChem BioAssay (NCATS).
